Source: PubChem BioAssay AID1347418 (Sanford-Burnham Center for Chemical Genomics, 2020)
Hit rate of the full screen: of about 1,300 compounds, about 750 (58%) were called active. The list shows a part of the results.

molecular target: Sulfhydryl oxidase 1 (Homo sapiens) (UniProt O00391); assay: QSOX1 enzyme inhibitors, primary screen, biochemical, ROS-Glo H2O2 luminescence, HTS (AID 1347418); details: recombinant QSOX1, ROS-Glo H2O2 luminescence; at 12.5 µM; stronger effect = higher value; active = any value above zero
Sequence (O00391 whole entry, looked up): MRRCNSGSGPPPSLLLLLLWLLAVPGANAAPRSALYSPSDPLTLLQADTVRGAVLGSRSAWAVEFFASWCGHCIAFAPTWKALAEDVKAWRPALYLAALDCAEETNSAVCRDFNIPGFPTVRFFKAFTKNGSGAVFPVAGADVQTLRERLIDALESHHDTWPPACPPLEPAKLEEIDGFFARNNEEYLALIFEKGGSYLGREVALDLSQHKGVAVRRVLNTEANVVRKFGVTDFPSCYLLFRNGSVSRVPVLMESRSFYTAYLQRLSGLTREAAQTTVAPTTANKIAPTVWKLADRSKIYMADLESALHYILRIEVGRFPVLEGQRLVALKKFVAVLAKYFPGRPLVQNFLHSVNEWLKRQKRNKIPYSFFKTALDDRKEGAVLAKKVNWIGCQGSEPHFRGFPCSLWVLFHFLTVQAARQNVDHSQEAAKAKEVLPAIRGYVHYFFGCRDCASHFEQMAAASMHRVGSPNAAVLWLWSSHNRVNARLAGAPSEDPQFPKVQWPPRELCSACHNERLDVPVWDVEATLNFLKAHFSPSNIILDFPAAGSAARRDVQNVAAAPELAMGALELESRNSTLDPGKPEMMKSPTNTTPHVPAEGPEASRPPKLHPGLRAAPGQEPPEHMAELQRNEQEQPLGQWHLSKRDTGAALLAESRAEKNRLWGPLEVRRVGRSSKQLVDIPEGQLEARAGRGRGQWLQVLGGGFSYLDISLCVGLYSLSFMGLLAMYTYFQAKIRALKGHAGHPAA

inhibition, active:
CN(CC[C@@H](Oc1ccc(C(F)(F)F)cc1)c1ccccc1)CC(=O)O 6.8%
CC(/C=C/c1cccc(Oc2ccc(F)cc2)c1)N(O)C(N)=O (centres undefined) 2.4%
Oc1ccc(/C=C/c2ccc(/C=C/c3ccc(O)cc3)c(Br)c2)cc1 1%
N[C@@H](Cc1c[nH]c2ccc(O)cc12)C(=O)O 8.4%
CN1CC(O)C(O)C(O)C1CO (centres undefined) 3.8%
O=C(c1ccc2c(c1)OCCO2)N1CCCCC1 4.8%
O.O.[NH2-].[NH2-].[NH2-].[NH2-].[NH2-].[NH2-].[NH2-].[NH2-].[NH2-].[NH2-].[NH2-].[NH2-].[NH2-].[NH2-].[Ru].[Ru].[Ru] 20.7%
NC(CO)C(=O)NNCc1ccc(O)c(O)c1O (centres undefined) 25.6%
CCCCCN(CCCCC)C(=O)C(CCC(=O)O)NC(=O)c1ccc(Cl)c(Cl)c1 (centres undefined) 3%
COc1cc2c(CCNC(C)=O)c[nH]c2cc1O 45.2%
CNCC(O)c1ccc(O)c(O)c1 (centres undefined) 2.8%
Fc1ccc(C(c2ccc(F)cc2)N2CCN(C/C=C/c3ccccc3)CC2)cc1 0.4%
CC1(C)CCC2=C(O1)c1ccccc1C(=O)C2=O 40.5%
CCN(CC)CCn1c(=O)c(Cc2ccc(OC)cc2)nc2ccccc21 1.7%
N[C@@H](CC(=O)O)C(=O)O 4.2%
O=C(O)C1CCCNC1 (centres undefined) 1%
CN1C2CCCC1CC(NC(=O)c1nn(C)c3ccccc13)C2 (centres undefined) 3%
CC#C[C@]1(O)CC[C@H]2[C@@H]3CCC4=CC(=O)CCC4=C3[C@@H](c3ccc(N(C)C)cc3)C[C@@]21C 29.9%
C=CCc1ccccc1OCC(O)CNC(C)C (centres undefined) 6.4%
CC(C)C[C@H](NC(=O)[C@@H](O)[C@H](N)Cc1ccccc1)C(=O)O 0.1%
CC1=C(/C=C/C(C)=C/C=C/C(C)=C/C(=O)O)C(C)(C)CCC1 2.4%
C[C@]12C[C@H](O)[C@H]3[C@@H](CCC4=CC(=O)CC[C@@]43C)[C@@H]1CC[C@@H]2C(=O)CO 1%
Oc1ccc(C2CNCc3sccc32)cc1O (centres undefined) 15.7%
NC(N)=NC(N)=Nc1cccc(Cl)c1 9.6%
Oc1ccc(-c2nc(-c3ccc(F)cc3)c(-c3ccncc3)[nH]2)cc1 31.8%
Cc1cc(NC(=O)Nc2ccc3c(ccn3C)c2)sn1 4%
CN1Cc2sccc2C(c2ccc(O)c(O)c2)C1 (centres undefined) 23.4%

inhibition, inactive:
CCCn1c(=O)c2[nH]c(-c3ccc(S(=O)(=O)O)cc3)nc2n(CCC)c1=O -0.7%
CCN(CC)c1ncnc2c1ncn2[C@@H]1O[C@H](COP(=O)(O)OP(=O)(O)C(Br)(Br)P(=O)(O)O)[C@@H](O)[C@H]1O -1%
Cc1ccccc1C(OCCN(C)C)c1ccccc1 (centres undefined) -1.5%
O=C(O)c1cc2cc(Cc3cccnc3)ccc2o1 -7.8%
N[C@H](CCCP(=O)(O)O)C(=O)O -1.3%
O=c1cc(-c2ccccc2)[nH]c2nc(Cl)ccc12 -0.2%
O=C(O)CNC(=O)C(CS)Cc1ccccc1 (centres undefined) -1.4%
CC(N)C(=O)OC(C)(C)Cc1ccc(Cl)cc1 (centres undefined) -3.5%
CN1C2CCC1CC(OC(c1ccccc1)c1ccccc1)C2 (centres undefined) -10.1%
O=C(O)C1=CCCNC1 -2.5%
NOCC(=O)O -7.4%
NCCS(=O)O -0.7%
CC(C)(C)[C@]1(O)CCN2C[C@H]3c4ccccc4CCc4cccc(c43)[C@@H]2C1 -0.1%
N[C@@H](Cc1ccc(O)c(I)c1)C(=O)O -5.7%
O=c1[nH]c2ccccc2c2ccccc12 -9.8%
C=C1C[C@@]23CC[C@H]4[C@@](C)(CCC[C@@]4(C)C(=O)O)[C@@H]2CC[C@]1(O)C3 -3.8%
CC(C)(C)c1ccc(C(O)CCCN2CCC(C(O)(c3ccccc3)c3ccccc3)CC2)cc1 (centres undefined) -4%
CNC(=O)c1cc2c(cn1)[nH]c1ccccc12 -3.2%
C[N+](C)(C)CCOP(=O)(O)OP(=O)([O-])OC[C@H]1O[C@@H](n2ccc(N)nc2=O)C(O)[C@H]1O (some centres undefined) -0.3%
COc1cc2ncnc(Nc3cccc(Cl)c3)c2cc1OC -1.3%
CCN1CCC[C@H]1CNC(=O)c1cc(S(N)(=O)=O)ccc1OC -1.2%
O=C(O)C1CCNCC1 -2.2%
